# Source: publication PMC5540273 (PLoS ONE, 2017)
# Several values for one entry are separate records, joined by “and”; a condition that tells them apart may be missing. Equal values may be shown once. Read-outs that look alike come from different tables or passages of the source.
# Columns and labels:
# LTK = details: concentration: 1 μM, replicates: in singlicate, n = 1
# LYN = details: concentration: 1 μM, replicates: in singlicate, n = 1
# LZK = test system: T1, LZK; details: concentration: 1 μM, replicates: in singlicate, n = 1
# T1 construct: gene MAP3K13
# MAK = details: concentration: 1 μM, replicates: in singlicate, n = 1
# MAP3K15 = details: concentration: 1 μM, replicates: in singlicate, n = 1
# MAP3K1 = details: concentration: 1 μM, replicates: in singlicate; n = 1
# MAP3K2 = details: concentration: 1 μM, replicates: in singlicate, n = 1
# MAP3K3 = details: concentration: 1 μM, replicates: in singlicate, n = 1
# MAP3K4 = details: concentration: 1 μM, replicates: in singlicate, n = 1
# MAP4K2 = details: concentration: 1 μM, replicates: in singlicate, n = 1
# MAP4K3 = details: concentration: 1 μM, replicates: in singlicate, n = 1
# MAP4K4 = details: concentration: 1 μM, replicates: in singlicate, n = 1
# MAP4K5 = details: concentration: 1 μM, replicates: in singlicate, n = 1
# MAPKAPK2 = details: concentration: 1 μM, replicates: in singlicate, n = 1
# MAPKAPK5 = details: concentration: 1 μM, replicates: in singlicate, n = 1
# MARK1 = details: concentration: 1 μM, replicates: in singlicate, n = 1
# MARK2 = details: concentration: 1 μM, replicates: in singlicate, n = 1
# MARK3 = details: concentration: 1 μM, replicates: in singlicate, n = 1
# MARK4 = details: concentration: 1 μM, replicates: in singlicate, n = 1
# MAST1 = details: concentration: 1 μM, replicates: in singlicate, n = 1
# 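Note: KINOMEscan kinase panel screen.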
smiles,measurement,setting,value
O=c1cc(N2CCOCC2)nc2n(Cc3cccc(F)c3)ccn12 [GSK2297430],%Inh,LTK,68%
same,%Inh,LYN,0%
same,%Inh,LZK,0%
same,%Inh,MAK,21%
same,%Inh,MAP3K15,0%
same,%Inh,MAP3K1,17%
same,%Inh,MAP3K2,0%
same,%Inh,MAP3K3,0%
same,%Inh,MAP3K4,10%
same,%Inh,MAP4K2,0%
same,%Inh,MAP4K3,11%
same,%Inh,MAP4K4,9%
same,%Inh,MAP4K5,4%
same,%Inh,MAPKAPK2,12%
same,%Inh,MAPKAPK5,0%
same,%Inh,MARK1,0%
same,%Inh,MARK2,0%
same,%Inh,MARK3,0%
same,%Inh,MARK4,10%
same,%Inh,MAST1,0%
O=c1cc(N2CCOCC2)nc2n(Cc3cccc(C(F)(F)F)c3)ccn12 [GSK2297543],%Inh,LTK,16%
same,%Inh,LYN,0%
same,%Inh,LZK,0%
same,%Inh,MAK,31%
same,%Inh,MAP3K15,0%
same,%Inh,MAP3K1,5%
same,%Inh,MAP3K2,10%
same,%Inh,MAP3K3,0%
same,%Inh,MAP3K4,13%
same,%Inh,MAP4K2,0%
same,%Inh,MAP4K3,0%
same,%Inh,MAP4K4,0%
same,%Inh,MAP4K5,0%
same,%Inh,MAPKAPK2,0%
same,%Inh,MAPKAPK5,0%
same,%Inh,MARK1,1%
same,%Inh,MARK2,0%
same,%Inh,MARK3,0%
same,%Inh,MARK4,12%
same,%Inh,MAST1,9%
COc1ccc(CNC(=O)NC2CCN(c3ccnc(Nc4ccc(OC)cc4)n3)C2)cc1 (stereo not drawn) [GSK1379727],%Inh,LTK,0%
same,%Inh,LYN,0%
same,%Inh,LZK,0%
same,%Inh,MAK,7%
same,%Inh,MAP3K15,0%
same,%Inh,MAP3K1,0%
same,%Inh,MAP3K2,0%
same,%Inh,MAP3K3,0%
same,%Inh,MAP3K4,10%
same,%Inh,MAP4K2,0%
same,%Inh,MAP4K3,0%
same,%Inh,MAP4K4,0%
same,%Inh,MAP4K5,0%
same,%Inh,MAPKAPK2,20%
same,%Inh,MAPKAPK5,0%
same,%Inh,MARK1,0%
same,%Inh,MARK2,0%
same,%Inh,MARK3,0%
same,%Inh,MARK4,0%
same,%Inh,MAST1,0%
Fc1ccc(-c2ncn(CCCN3CCOCC3)c2-c2ccccn2)cc1 [SB-211742],%Inh,LTK,11%
same,%Inh,LYN,0%
same,%Inh,LZK,0%
same,%Inh,MAK,0%
same,%Inh,MAP3K15,0%
same,%Inh,MAP3K1,0%
same,%Inh,MAP3K2,0%
same,%Inh,MAP3K3,0%
same,%Inh,MAP3K4,18%
same,%Inh,MAP4K2,0%
same,%Inh,MAP4K3,0%
same,%Inh,MAP4K4,2%
same,%Inh,MAP4K5,0%
same,%Inh,MAPKAPK2,0%
same,%Inh,MAPKAPK5,0%
same,%Inh,MARK1,0%
same,%Inh,MARK2,0%
same,%Inh,MARK3,30%
same,%Inh,MARK4,24%
same,%Inh,MAST1,18%
COc1ccc(Nc2ncc(C#N)c(Nc3ccccc3C(N)=O)n2)cc1N1CCN(C)CC1.Cl [GSK1558669],%Inh,LTK,89%
same,%Inh,LYN,93.9%
same,%Inh,LZK,97.5%
same,%Inh,MAK,66%
same,%Inh,MAP3K15,73%
same,%Inh,MAP3K1,38%
same,%Inh,MAP3K2,99.2%
same,%Inh,MAP3K3,99.8%
same,%Inh,MAP3K4,99.9%
same,%Inh,MAP4K2,98.8%
same,%Inh,MAP4K3,99.8%
same,%Inh,MAP4K4,96.8%
same,%Inh,MAP4K5,99.3%
same,%Inh,MAPKAPK2,0%
same,%Inh,MAPKAPK5,0%
same,%Inh,MARK1,99.3%
same,%Inh,MARK2,99.9%
same,%Inh,MARK3,89%
same,%Inh,MARK4,98.7%
same,%Inh,MAST1,91.8%
Cl.Cl.Cl.Fc1ccc(-c2ncn(C3CCNCC3)c2-c2ccnc(Nc3ccccc3)n2)cc1 [SB-238039],%Inh,LTK; 1 µM,27% and 37%
same,%Inh,LYN; 1 µM,42% and 15%
same,%Inh,LZK; 1 µM,0% and 7%
same,%Inh,MAK; 1 µM,3% and 41%
same,%Inh,MAP3K15; 1 µM,0% and 4%
same,%Inh,MAP3K1,0%
same,%Inh,MAP3K2; 1 µM,63% and 27%
same,%Inh,MAP3K3; 1 µM,69% and 98.9%
same,%Inh,MAP3K4; 1 µM,2% and 0%
same,%Inh,MAP4K2; 1 µM,36% and 7%
same,%Inh,MAP4K3; 1 µM,41% and 5%
same,%Inh,MAP4K4; 1 µM,74% and 60%
same,%Inh,MAP4K5; 1 µM,94.1% and 85%
same,%Inh,MAPKAPK2; 1 µM,2% and 33%
same,%Inh,MAPKAPK5; 1 µM,0% and 9%
same,%Inh,MARK1; 1 µM,13% and 10%
same,%Inh,MARK2; 1 µM,43% and 42%
same,%Inh,MARK3; 1 µM,10% and 0%
same,%Inh,MARK4; 1 µM,27% and 11%
same,%Inh,MAST1; 1 µM,52% and 37%
CN1c2ccc(CNc3ccc(F)cc3)cc2-c2c(cnn2C)S1(=O)=O,%Inh,LTK,0%
same,%Inh,LYN,3%
same,%Inh,LZK,0%
same,%Inh,MAK,3%
same,%Inh,MAP3K15,0%
same,%Inh,MAP3K1,0%
same,%Inh,MAP3K2,11%
same,%Inh,MAP3K3,25%
same,%Inh,MAP3K4,12%
same,%Inh,MAP4K2,0%
same,%Inh,MAP4K3,8%
same,%Inh,MAP4K4,0%
same,%Inh,MAP4K5,0%
same,%Inh,MAPKAPK2,0%
same,%Inh,MAPKAPK5,0%
same,%Inh,MARK1,3%
same,%Inh,MARK2,0%
same,%Inh,MARK3,0%
same,%Inh,MARK4,11%
same,%Inh,MAST1,0%
CN(C(=O)c1ccc(-c2cc(-c3c[nH]nc3-c3ccccn3)ccn2)cc1)C1CCOCC1 [GW810083],%Inh,LTK,0%
same,%Inh,LYN,0%
same,%Inh,LZK,0%
same,%Inh,MAK,6%
same,%Inh,MAP3K15,0%
same,%Inh,MAP3K1,0%
same,%Inh,MAP3K2,0%
same,%Inh,MAP3K3,0%
same,%Inh,MAP3K4,0%
same,%Inh,MAP4K2,0%
same,%Inh,MAP4K3,0%
same,%Inh,MAP4K4,9%
same,%Inh,MAP4K5,0%
same,%Inh,MAPKAPK2,0%
same,%Inh,MAPKAPK5,0%
same,%Inh,MARK1,9%
same,%Inh,MARK2,36%
same,%Inh,MARK3,0%
same,%Inh,MARK4,30%
same,%Inh,MAST1,38%
Fc1ccc(-c2ncn(CCCN3CCOCC3)c2-c2cccnc2)cc1 [SB-211743],%Inh,LTK,18%
same,%Inh,LYN,0%
same,%Inh,LZK,0%
same,%Inh,MAK,15%
same,%Inh,MAP3K15,0%
same,%Inh,MAP3K1,7%
same,%Inh,MAP3K2,28%
same,%Inh,MAP3K3,0%
same,%Inh,MAP3K4,0%
same,%Inh,MAP4K2,0%
same,%Inh,MAP4K3,11%
same,%Inh,MAP4K4,0%
same,%Inh,MAP4K5,4%
same,%Inh,MAPKAPK2,0%
same,%Inh,MAPKAPK5,0%
same,%Inh,MARK1,3%
same,%Inh,MARK2,5%
same,%Inh,MARK3,0%
same,%Inh,MARK4,16%
same,%Inh,MAST1,0%
COc1ccc(COc2cc(-n3cnc4ccccc43)sc2C(N)=O)cc1 [GSK1024304],%Inh,LTK,6%
same,%Inh,LYN,0%
same,%Inh,LZK,0%
same,%Inh,MAK,0%
same,%Inh,MAP3K15,0%
same,%Inh,MAP3K1,0%
same,%Inh,MAP3K2,0%
same,%Inh,MAP3K3,0%
same,%Inh,MAP3K4,20%
same,%Inh,MAP4K2,0%
same,%Inh,MAP4K3,0%
same,%Inh,MAP4K4,2%
same,%Inh,MAP4K5,24%
same,%Inh,MAPKAPK2,0%
same,%Inh,MAPKAPK5,0%
same,%Inh,MARK1,0%
same,%Inh,MARK2,1%
same,%Inh,MARK3,5%
same,%Inh,MARK4,11%
same,%Inh,MAST1,0%
CC(C)(C)n1cnc2c(N)ncnc21 [SKF-97359],%Inh,LTK,0%
same,%Inh,LYN,0%
same,%Inh,LZK,15%
same,%Inh,MAK,0%
same,%Inh,MAP3K15,0%
same,%Inh,MAP3K1,0%
same,%Inh,MAP3K2,0%
same,%Inh,MAP3K3,0%
same,%Inh,MAP3K4,0%
same,%Inh,MAP4K2,0%
same,%Inh,MAP4K3,0%
same,%Inh,MAP4K4,0%
same,%Inh,MAP4K5,0%
same,%Inh,MAPKAPK2,0%
same,%Inh,MAPKAPK5,0%
same,%Inh,MARK1,0%
same,%Inh,MARK2,1%
same,%Inh,MARK3,21%
same,%Inh,MARK4,3%
same,%Inh,MAST1,58%
CN(C1=C(c2ccccc2)C(=O)NC1=O)c1ccccc1 [SB-334860],%Inh,LTK,6%
same,%Inh,LYN,0%
same,%Inh,LZK,0%
same,%Inh,MAK,20%
same,%Inh,MAP3K15,0%
same,%Inh,MAP3K1,9%
same,%Inh,MAP3K2,2%
same,%Inh,MAP3K3,0%
same,%Inh,MAP3K4,10%
same,%Inh,MAP4K2,0%
same,%Inh,MAP4K3,8%
same,%Inh,MAP4K4,16%
same,%Inh,MAP4K5,9%
same,%Inh,MAPKAPK2,8%
same,%Inh,MAPKAPK5,0%
same,%Inh,MARK1,0%
same,%Inh,MARK2,3%
same,%Inh,MARK3,0%
same,%Inh,MARK4,0%
same,%Inh,MAST1,0%
Cc1ccc(NC(=O)c2ccnc(N3CCN(C)CC3)c2)cc1-c1ccc(C(=O)NCC2CC2)cc1 [GW775604],%Inh,LTK,0%
same,%Inh,LYN,0%
same,%Inh,LZK,0%
same,%Inh,MAK,0%
same,%Inh,MAP3K15,0%
same,%Inh,MAP3K1,0%
same,%Inh,MAP3K2,0%
same,%Inh,MAP3K3,0%
same,%Inh,MAP3K4,0%
same,%Inh,MAP4K2,0%
same,%Inh,MAP4K3,9%
same,%Inh,MAP4K4,0%
same,%Inh,MAP4K5,0%
same,%Inh,MAPKAPK2,0%
same,%Inh,MAPKAPK5,0%
same,%Inh,MARK1,12%
same,%Inh,MARK2,0%
same,%Inh,MARK3,10%
same,%Inh,MARK4,41%
same,%Inh,MAST1,0%
O=c1cc(N2CCOCC2)nc2n(Cc3cccc4ccccc34)ccn12 [GSK2333389],%Inh,LTK,0%
same,%Inh,LYN,0%
same,%Inh,LZK,0%
same,%Inh,MAK,0%
same,%Inh,MAP3K15,0%
same,%Inh,MAP3K1,8%
same,%Inh,MAP3K2,0%
same,%Inh,MAP3K3,0%
same,%Inh,MAP3K4,0%
same,%Inh,MAP4K2,0%
same,%Inh,MAP4K3,6%
same,%Inh,MAP4K4,15%
same,%Inh,MAP4K5,10%
same,%Inh,MAPKAPK2,3%
same,%Inh,MAPKAPK5,0%
same,%Inh,MARK1,0%
same,%Inh,MARK2,0%
same,%Inh,MARK3,22%
same,%Inh,MARK4,1%
same,%Inh,MAST1,0%
Cc1cn2c(=O)cc(N3CCOCC3)nc2n1Cc1cccc(Cl)c1Cl [GSK2334006],%Inh,LTK,7%
same,%Inh,LYN,4%
same,%Inh,LZK,0%
same,%Inh,MAK,9%
same,%Inh,MAP3K15,2%
same,%Inh,MAP3K1,18%
same,%Inh,MAP3K2,6%
same,%Inh,MAP3K3,0%
same,%Inh,MAP3K4,0%
same,%Inh,MAP4K2,0%
same,%Inh,MAP4K3,5%
same,%Inh,MAP4K4,16%
same,%Inh,MAP4K5,19%
same,%Inh,MAPKAPK2,28%
same,%Inh,MAPKAPK5,0%
same,%Inh,MARK1,0%
same,%Inh,MARK2,0%
same,%Inh,MARK3,2%
same,%Inh,MARK4,0%
same,%Inh,MAST1,0%
